The record followed here is PubChem BioAssay (NCATS).

Inconclusive results are not listed. Where a call stands in place of a potency, no number is given. Calls of active or inactive are those of the source. Calls follow the shape of the dose curve; as a rule, active = well fitted activation curve with a large enough effect; inconclusive = small, poorly fitted or top-dose-only effect; inactive = no such curve, though single readings can be large or run the other way.

In this test the target is Rap guanine nucleotide exchange factor 4 (Homo sapiens) (UniProt Q8WZA2). Briefly: Confirmatory qHTS for agonist of cAMP-regulated guanine nucleotide exchange factor 4 (EPAC2) (AID 1645884). Also: nearly all actives have a fitted effect of over 65% in size. As to conditions: EPAC2 GEF activity, Rap1B-BODIPY-GDP fluorescence; series mostly up to 154 µM. Background: In qHTS, concentration-response curves come from the screen itself.
Sequence of Rap guanine nucleotide exchange factor 4 (Homo sapiens) (Q8WZA2 whole entry, looked up): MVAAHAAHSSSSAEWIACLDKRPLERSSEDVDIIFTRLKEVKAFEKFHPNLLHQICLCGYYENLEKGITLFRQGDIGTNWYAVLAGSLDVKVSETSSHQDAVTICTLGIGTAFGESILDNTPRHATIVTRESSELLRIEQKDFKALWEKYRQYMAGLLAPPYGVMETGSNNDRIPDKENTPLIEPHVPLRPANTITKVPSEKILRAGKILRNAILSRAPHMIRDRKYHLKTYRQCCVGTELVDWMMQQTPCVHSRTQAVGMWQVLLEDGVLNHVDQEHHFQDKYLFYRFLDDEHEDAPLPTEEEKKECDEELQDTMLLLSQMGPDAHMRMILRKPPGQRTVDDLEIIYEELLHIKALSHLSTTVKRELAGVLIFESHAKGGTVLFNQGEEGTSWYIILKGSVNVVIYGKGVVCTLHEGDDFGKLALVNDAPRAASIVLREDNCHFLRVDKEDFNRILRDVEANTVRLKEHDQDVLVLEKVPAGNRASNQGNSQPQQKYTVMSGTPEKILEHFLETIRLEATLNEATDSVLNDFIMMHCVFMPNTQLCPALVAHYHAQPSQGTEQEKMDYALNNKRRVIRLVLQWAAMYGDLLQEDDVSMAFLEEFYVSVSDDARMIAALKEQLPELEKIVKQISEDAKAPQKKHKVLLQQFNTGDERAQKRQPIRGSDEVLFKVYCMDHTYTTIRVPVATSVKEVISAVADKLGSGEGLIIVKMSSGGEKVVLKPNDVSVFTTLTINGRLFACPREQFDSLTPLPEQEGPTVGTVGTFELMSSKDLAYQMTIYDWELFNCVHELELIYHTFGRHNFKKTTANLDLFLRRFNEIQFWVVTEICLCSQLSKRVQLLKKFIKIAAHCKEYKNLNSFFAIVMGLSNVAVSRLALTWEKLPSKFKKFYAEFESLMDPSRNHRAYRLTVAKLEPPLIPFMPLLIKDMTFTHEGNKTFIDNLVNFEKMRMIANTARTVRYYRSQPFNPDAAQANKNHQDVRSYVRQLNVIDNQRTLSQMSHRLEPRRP
For `CCOC(=O)C1(Cc2ccccc2)C(=O)Nc2ccccc21` (centres undefined), the activation was 2.58% [at 17.1 µM, percent relative to cAMP agonist control] (inactive). Same read-out and setting: the figure for `COc1ccc(OC)c(/C=C/c2ccnc3ccccc23)c1` is 0% [at 17.1 µM, percent relative to cAMP agonist control] (inactive); for `CN(C)c1ccc2nc3c(=O)[nH]c(=O)nc-3n(CC(O)C(O)C(O)CO)c2c1` (centres undefined) it is -84.9% [at 17.1 µM, percent relative to cAMP agonist control] (inactive). For the molecule `COc1ncc2nc(-c3ccccc3)c(=O)n(Cc3cccs3)c2n1`, the Potency entry is “inactive”. Take `Oc1ccc2ccccc2c1-c1sc(Nc2ccccc2)n[n+]1-c1ccc(F)cc1`: the Potency result was “inactive”.

In the case of `Cc1ccccc1-c1ccc2ncnc(N3CCOCC3)c2c1`, the Potency result is “inactive”. For the molecule `O=C1C=C(c2ccccc2)C(c2ccccc2)C1` (centres undefined), the Potency result was “inactive”. Still for that read-out and setting: as for `COc1ccc2c(c1)CCC1(C)CC(=O)C(Br)=C21` (centres undefined), the entry is “inactive”; as for `O=C(O)/C(CC(=O)c1ccc(Cl)cc1)=N/Nc1ccc([N+](=O)[O-])cc1[N+](=O)[O-]`, “inactive”. On to `COc1ccc(/C=C2/C(=O)N(CC3CCCO3)C(=S)N2C)c(OC)c1` (centres undefined), for which the Potency result is “inactive”.

As for `COc1ccc(NS(=O)(=O)c2cc(N)ccc2N2CCCCC2)cc1`, the Potency result is “inactive”.

In the case of `COc1cc(Br)cc(C(=O)N2CCc3ccccc32)c1OC`, the Potency entry was “inactive”.

`CC(=O)Oc1c2c(c3c(c1CC=C(C)C)O[C@@]14C(=CC5CC1C(C)(C)OC4(C/C=C(\C)C(=O)O)C5=O)C3=O)OC(C)(CCC=C(C)C)C=C2` (some centres undefined): the Potency result is “inactive”. For `O=C(CN1CCCCC1)Nc1cc(Cl)ccc1Oc1ccccc1`, the Potency result is “inactive”. For `O=c1cc2oc3cc(O)c(O)cc3c(-c3ccccc3[N+](=O)[O-])c-2cc1O`, the Potency result was “inactive”. Regarding `O=C(c1ccco1)N1N=C2CCCCCC2C1(O)C(F)(F)F` (centres undefined), the Potency result was “inactive”.

In the case of `CCOC(=O)C(Cc1ccc(Cl)cc1Cl)c1ccno1` (centres undefined), the Potency result was “inactive”. Same read-out and setting: the entry for `COc1ccc(C2OCC3(COC(C)=O)C(C)C=C(C)C2C3C)cc1` (centres undefined) is “inactive”; for `C=CCn1c(SCc2cc([N+](=O)[O-])cc3c2OCOC3)nc2cc(C(=O)O)ccc2c1=O` it is “inactive”; for `COC(=O)c1cc(C(=O)OC)n(Cc2ccc(F)cc2)c1C` it is “inactive”. For `CC(=O)NC(c1ccc(Cl)cc1)c1ccc2cccnc2c1O` (centres undefined), the activation was -1.77% [at 17.1 µM, percent relative to cAMP agonist control] (inactive). With `COc1ccc(C2CC2/C(=N/O)c2ccccn2)cc1` (centres undefined), the Potency result is “inactive”. Turning to `COc1cc(C)c2c(=O)cc(-c3ccccc3)oc2c1`, the Potency result is “inactive”. For `NS(=O)(=O)c1cccc(Nc2nc3ccccc3nc2NS(=O)(=O)c2ccc(Cl)cc2)c1`, the Potency result is “inactive”.
